# From the supplement of paper PMC8728848
# About 410 targets per protein were measured; listed, in parts, are those with the strongest signals and a random draw of the rest.
# B1: MpL2 (Macrolepiota procera) (protein)
# chain: MSTQVSSGQTYKITNVKAGTVIDLSGEDNKSIIGYPYHSGKNQQWTFNWTGKAWTLRSASSGSYLGIEGTPADGTRLVAVNDPFEWHIWRDEANENAFRIFVPFTNYNLRLSGYGDTTPGTPVQLWWTWEGLHQTWTIDRP
# How the values were obtained:
# Test in all cases: glycan array binding signal (z-score within array); higher = stronger binding
# Conditions in all cases: glycan notation: IUPAC condensed, linker removed; mutation: D109R
# [1] = target: Fuc(a1-2)Gal(b1-3)GlcNAc(b1-3)Gal(b1-4)Glc
# Summary of the method: (§1)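 Glycan array data were curated from 3228 arrays in the Consortium for Functional Glycomics database and kept only where the protein sequence was available. Glycan names were converted to IUPAC-condensed notation, and columns mapping to the same glycan were averaged. The binding signal is a within-array Z-score, averaged across arrays of the same protein sequence at different concentrations or buffers and across linkers. Negative Z-scores can be read as non-binding.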
# [2] = target: Fuc(a1-2)Gal(b1-3)[Fuc(a1-4)]GlcNAc(b1-3)[Gal(b1-4)GlcNAc(b1-6)]Gal(b1-4)Glc
# Summary of the method: as §1
# [3] = target: Fuc(a1-2)Gal6S(b1-3)GlcNAc6S
# Summary of the method: as §1
# [4] = target: Fuc(a1-2)Gal6S(b1-4)Glc6S
# Summary of the method: as §1
# [5] = target: Fuc(a1-2)[Gal(a1-3)]Gal(b1-3)GlcNAc(b1-3)GalNAc
# Summary of the method: as §1
# [6] = target: Fuc(a1-2)[Gal(a1-3)]Gal(b1-4)GlcNAc(b1-3)GalNAc
# Summary of the method: as §1
# [7] = target: Fuc(a1-2)[GalNAc(b1-3)]Gal
# Summary of the method: as §1
# [8] = target: Fuc(a1-3)[Gal3S(b1-4)]GlcNAc6S
# Summary of the method: as §1
# [9] = target: Gal(a1-3)Gal(b1-4)GlcNAc
# Summary of the method: as §1
# [10] = target: Gal(a1-4)Gal(b1-4)GlcNAc
# Summary of the method: as §1
# [11] = target: Gal(b1-3)Gal(b1-4)GlcNAc
# Summary of the method: as §1
# [12] = target: Gal(b1-3)GalNAc
# Summary of the method: as §1
# [13] = target: Gal(b1-3)GalNAc(a1-3)[Fuc(a1-2)]Gal(b1-4)GlcNAc
# Summary of the method: as §1
# [14] = target: Gal(b1-3)GlcNAc(a1-6)Gal(b1-4)GlcNAc
# Summary of the method: as §1
# [15] = target: Gal(b1-3)GlcNAc(b1-2)[Gal(b1-3)GlcNAc(b1-6)]Man(a1-6)[Gal(b1-3)GlcNAc(b1-2)Man(a1-3)]Man(b1-4)GlcNAc(b1-4)GlcNAc
# Summary of the method: as §1
# [16] = target: Gal(b1-3)GlcNAc(b1-3)Gal(b1-4)GlcNAc(b1-6)[Gal(b1-3)GlcNAc(b1-3)]Gal(b1-4)Glc
# Summary of the method: as §1
# [17] = target: Gal(b1-3)[Fuc(a1-4)]GlcNAc
# Summary of the method: as §1
# [18] = target: Gal(b1-4)Glc
# Summary of the method: as §1
# [19] = target: Gal(b1-4)GlcNAc(a1-6)Gal(b1-4)GlcNAc
# Summary of the method: as §1
# [20] = target: Gal(b1-4)GlcNAc(b1-2)Man(a1-3)[GlcNAc(b1-2)Man(a1-6)]Man(b1-4)GlcNAc(b1-4)GlcNAc
# Summary of the method: as §1
# [21] = target: Gal(b1-4)GlcNAc(b1-3)Gal(b1-4)GlcNAc(b1-2)[Gal(b1-4)GlcNAc(b1-3)Gal(b1-4)GlcNAc(b1-6)]Man(a1-6)[Gal(b1-4)GlcNAc(b1-3)Gal(b1-4)GlcNAc(b1-2)Man(a1-3)]Man(b1-4)GlcNAc(b1-4)[Fuc(a1-6)]GlcNAc
# Summary of the method: as §1
# [22] = target: Gal(b1-4)GlcNAc(b1-3)Gal(b1-4)GlcNAc(b1-3)Gal(b1-4)GlcNAc(b1-2)[Gal(b1-4)GlcNAc(b1-3)Gal(b1-4)GlcNAc(b1-3)Gal(b1-4)GlcNAc(b1-6)]Man(a1-6)[Gal(b1-4)GlcNAc(b1-3)Gal(b1-4)GlcNAc(b1-3)Gal(b1-4)GlcNAc(b1-2)Man(a1-3)]Man(b1-4)GlcNAc(b1-4)[Fuc(a1-6)]GlcNAc
# Summary of the method: as §1
# [23] = target: Gal(b1-4)GlcNAc(b1-3)Gal(b1-4)GlcNAc(b1-3)Gal(b1-4)GlcNAc(b1-3)Gal(b1-4)GlcNAc(b1-2)Man(a1-3)[Gal(b1-4)GlcNAc(b1-3)Gal(b1-4)GlcNAc(b1-3)Gal(b1-4)GlcNAc(b1-3)Gal(b1-4)GlcNAc(b1-2)Man(a1-6)]Man(b1-4)GlcNAc(b1-4)GlcNAc
# Summary of the method: as §1
# [24] = target: Gal(b1-4)GlcNAc(b1-3)Gal(b1-4)GlcNAc(b1-3)Gal(b1-4)GlcNAc(b1-3)Gal(b1-4)GlcNAc(b1-2)[Gal(b1-4)GlcNAc(b1-3)Gal(b1-4)GlcNAc(b1-3)Gal(b1-4)GlcNAc(b1-3)Gal(b1-4)GlcNAc(b1-6)]Man(a1-6)[Gal(b1-4)GlcNAc(b1-3)Gal(b1-4)GlcNAc(b1-3)Gal(b1-4)GlcNAc(b1-3)Gal(b1-4)GlcNAc(b1-2)Man(a1-3)]Man(b1-4)GlcNAc(b1-4)[Fuc(a1-6)]GlcNAc
# Summary of the method: as §1
# [25] = target: Gal(b1-4)GlcNAc(b1-3)Gal(b1-4)GlcNAc(b1-3)Gal(b1-4)GlcNAc(b1-3)Gal(b1-4)GlcNAc(b1-3)Gal(b1-4)GlcNAc(b1-2)Man(a1-3)[Gal(b1-4)GlcNAc(b1-3)Gal(b1-4)GlcNAc(b1-3)Gal(b1-4)GlcNAc(b1-3)Gal(b1-4)GlcNAc(b1-3)Gal(b1-4)GlcNAc(b1-2)Man(a1-6)]Man(b1-4)GlcNAc(b1-4)GlcNAc
# Summary of the method: as §1
# [26] = target: Gal(b1-4)GlcNAc(b1-3)Gal(b1-4)GlcNAc(b1-3)Gal(b1-4)GlcNAc(b1-3)Gal(b1-4)GlcNAc(b1-3)Gal(b1-4)GlcNAc(b1-2)[Gal(b1-4)GlcNAc(b1-3)Gal(b1-4)GlcNAc(b1-3)Gal(b1-4)GlcNAc(b1-3)Gal(b1-4)GlcNAc(b1-3)Gal(b1-4)GlcNAc(b1-6)]Man(a1-6)[Gal(b1-4)GlcNAc(b1-3)Gal(b1-4)GlcNAc(b1-3)Gal(b1-4)GlcNAc(b1-3)Gal(b1-4)GlcNAc(b1-3)Gal(b1-4)GlcNAc(b1-2)Man(a1-3)]Man(b1-4)GlcNAc(b1-4)[Fuc(a1-6)]GlcNAc
# Summary of the method: as §1
# [27] = target: Gal3S(b1-3)GlcNAc
# Summary of the method: as §1
# [28] = target: Gal6P(b1-4)GlcNAc
# Summary of the method: as §1
# [29] = target: GalNAc(b1-3)GalNAc
# Summary of the method: as §1
# [30] = target: GalNAc(b1-4)GlcNAc(b1-3)GalNAc(b1-4)GlcNAc
# Summary of the method: as §1
# [31] = target: GalNAc3S(b1-4)GlcNAc3S
# Summary of the method: as §1
# [32] = target: GalNAc3S(b1-4)[Fuc(a1-3)]GlcNAc
# Summary of the method: as §1
# [33] = target: GlcNAc(a1-6)Gal(b1-4)GlcNAc
# Summary of the method: as §1
# [34] = target: GlcNAc(b1-4)GlcNAc(b1-4)GlcNAc
# Summary of the method: as §1
# [35] = target: GlcNAc(b1-4)GlcNAc(b1-4)GlcNAc(b1-4)GlcNAc(b1-4)GlcNAc
# Summary of the method: as §1
# [36] = target: GlcNAc6S(b1-3)Gal(b1-4)GlcNAc
# Summary of the method: as §1
# [37] = target: MurNAc(b1-4)GlcNAc
# Summary of the method: as §1
# [38] = target: Neu5Ac(a2-3)Gal(b1-3)GalNAc(b1-3)Gal(a1-4)Gal(b1-4)Glc
# Summary of the method: as §1
# [39] = target: Neu5Ac(a2-3)Gal(b1-4)GlcNAc(b1-2)Man(a1-3)[Neu5Ac(a2-3)Gal(b1-4)GlcNAc(b1-2)Man(a1-6)]Man(b1-4)GlcNAc(b1-4)[Fuc(a1-6)]GlcNAc
# Summary of the method: as §1
# [40] = target: Neu5Ac(a2-6)Gal(b1-4)GlcNAc(b1-2)Man(a1-3)[Neu5Ac(a2-3)Gal(b1-4)GlcNAc(b1-2)Man(a1-6)]Man(b1-4)GlcNAc(b1-4)GlcNAc
# Summary of the method: as §1
# [41] = target: Neu5Ac(a2-6)Gal(b1-4)GlcNAc(b1-2)Man(a1-3)[Neu5Ac(a2-6)Gal(b1-4)GlcNAc(b1-2)Man(a1-6)]Man(b1-4)GlcNAc(b1-4)[Fuc(a1-6)]GlcNAc
# Summary of the method: as §1
# [42] = target: Neu5Ac(a2-6)Gal(b1-4)GlcNAc(b1-3)Gal(b1-4)GlcNAc(b1-3)GalNAc
# Summary of the method: as §1
# [43] = target: Neu5Ac(a2-6)Gal(b1-4)GlcNAc(b1-3)[Neu5Ac(a2-6)Gal(b1-4)GlcNAc(b1-6)]GalNAc
# Summary of the method: as §1
# [44] = target: Neu5Ac(a2-6)Gal(b1-4)GlcNAc6S
# Summary of the method: as §1
# [45] = target: Neu5Ac(a2-6)GalNAc(b1-4)GlcNAc
# Summary of the method: as §1
# [46] = target: Neu5Ac(a2-8)Neu5Ac(a2-8)Neu5Ac(a2-3)Gal(b1-4)Glc
# Summary of the method: as §1
# [47] = target: Neu5Ac(a2-8)Neu5Ac(a2-8)Neu5Ac(a2-3)[GalNAc(b1-4)]Gal(b1-4)Glc
# Summary of the method: as §1
binder,measurement,setting,value
B1,glycan array binding signal (z-score),[1],-0.257
same,glycan array binding signal (z-score),[2],-0.099
same,glycan array binding signal (z-score),[3],-0.247
same,glycan array binding signal (z-score),[4],-0.259
same,glycan array binding signal (z-score),[5],-0.266
same,glycan array binding signal (z-score),[6],-0.251
same,glycan array binding signal (z-score),[7],-0.247
same,glycan array binding signal (z-score),[8],-0.255
same,glycan array binding signal (z-score),[9],-0.264
same,glycan array binding signal (z-score),[10],-0.289
same,glycan array binding signal (z-score),[11],-0.255
same,glycan array binding signal (z-score),[12],-0.256
same,glycan array binding signal (z-score),[13],-0.201
same,glycan array binding signal (z-score),[14],3.81
same,glycan array binding signal (z-score),[15],3.46
same,glycan array binding signal (z-score),[16],3.65
same,glycan array binding signal (z-score),[17],-0.267
same,glycan array binding signal (z-score),[18],-0.244
same,glycan array binding signal (z-score),[19],12.2
same,glycan array binding signal (z-score),[20],-0.001
same,glycan array binding signal (z-score),[21],3.95
same,glycan array binding signal (z-score),[22],3.9
same,glycan array binding signal (z-score),[23],3.84
same,glycan array binding signal (z-score),[24],4.36
same,glycan array binding signal (z-score),[25],3.94
same,glycan array binding signal (z-score),[26],4.48
same,glycan array binding signal (z-score),[27],-0.276
same,glycan array binding signal (z-score),[28],-0.218
same,glycan array binding signal (z-score),[29],-0.254
same,glycan array binding signal (z-score),[30],3.89
same,glycan array binding signal (z-score),[31],-0.255
same,glycan array binding signal (z-score),[32],-0.254
same,glycan array binding signal (z-score),[33],6.07
same,glycan array binding signal (z-score),[34],-0.248
same,glycan array binding signal (z-score),[35],-0.246
same,glycan array binding signal (z-score),[36],0.055
same,glycan array binding signal (z-score),[37],-0.259
same,glycan array binding signal (z-score),[38],-0.241
same,glycan array binding signal (z-score),[39],-0.215
same,glycan array binding signal (z-score),[40],-0.261
same,glycan array binding signal (z-score),[41],-0.223
same,glycan array binding signal (z-score),[42],-0.261
same,glycan array binding signal (z-score),[43],-0.255
same,glycan array binding signal (z-score),[44],-0.289
same,glycan array binding signal (z-score),[45],-0.301
same,glycan array binding signal (z-score),[46],-0.272
same,glycan array binding signal (z-score),[47],-0.234
